# In PubChem BioAssay AID504321 (NMMLSC, 2011):
# Values without a mark were called inactive.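 Rule for the calls: active = GFP response vs DMSO above 150% with enough events counted; inconclusive = fewer than 70 events counted for a yeast strain; inactive = the rest.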
# Experiment: yeast MEP2-GFP fusion level changes, TOR pathway – flow cytometry, third cherry pick, S. cerevisiae, confirmation (AID 504321);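 note: median per-cell GFP fluorescence by flow cytometry across all yeast cells; ratio of sample to DMSO median GFP so 100% equals the DMSO level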
# Conditions: S. cerevisiae MEP2-GFP strain, 3 h, at 10 µM, stronger effect = higher value
row,SMILES,GFP response vs DMSO [%]
1,CN1CCN(c2ncnc3ccc(Br)cc23)CC1,101
2,CCN1CCN(c2ncnc3ccc(Br)cc23)CC1,112
3,Cc1ccc2c(c1N)C(=O)c1ccccc1C2=O,103
4,CN(C)C(=O)Oc1ccc(Cl)c2cccnc12,110
5,CN(C)C(=O)Oc1ccnc2cc(Cl)ccc12,108
6,C/C(O)=C(\C#N)C(=O)Nc1cc(Br)ccc1Br,112
